# HepG2 viability: qHTS for Inhibitors of TGF-b: Cytotox Counterscreen; AID 588856, 2011; Potency, µM (highest dose often 46.1 µM), for inactives: at the top dose activity change, negative = cytotoxicity, most hits filed as cytotoxic; HepG2 CAGA-GFP viability, ATP luminescence, 18 h; 410,000 tested, 0.76% active
#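 HepG2 CAGA-GFP cells (1000/well, DMEM with 1% FBS) received compound, then TGF-beta at 500 pg/mL final, and were incubated 18 hours at 37 degrees C. Viability was read by CellTiter-Glo luminescence. Media-only wells were set as complete cell-killing and DMSO as no toxicity.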
# ATXN viability: Viability Counterscreen for Primary qHTS for Inhibitors of ATXN expression; S2 cells (HEK-293 line with an ATXN2-luciferase reporter) viability, CellTiter-Fluor protease fluorescence, 24 h; Potency, µM (top dose mostly 56.7 µM), actives largely listed as cytotoxic; 400,000 tested, 0.49% active; note: nearly all actives have a fitted effect of over 40% in size
# Nrf2 inh: Nrf2 qHTS screen for inhibitors. AID 504444, 2011. 360,000 tested, 2.1% active. A549 ARE-Fluc reporter, luciferase luminescence, 18-24 h. Potency, µM (series often up to 46 µM), without a hit: at the top dose activity change, negative = inhibition, actives largely listed as inhibitors; note: % is set by controls: 0 for no effect and ±100 for the full control effect; nearly all actives have a fitted effect of over 60% in size
#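 Nrf2 activity is the BugLite luminescence, read 15 min after reagent at room temperature, following CellTiter-Fluor cytotoxicity readout (30 min, 37C). Compound titrations were applied for 18-24 h to 5000 A549 ARE_Fluc cells/well in 5% FBS OPTI-MEM.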
# A549 tox: Nrf2 qHTS screen for inhibitors: counterscreen for cytotoxicity; 390,000 tested, 0.16% active; Potency, µM (doses to about 46 µM), inactives show at the highest dose activity change, negative = cytotoxicity, most hits filed as inhibitors; AID 504648, 2011; A549 ARE-Fluc cells, CellTiter-Fluor viability, 18-24 h; note: % is set by controls: 0 for no effect and ±100 for the full control effect
#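 A549 ARE_Fluc cells in 5% FBS OPTI-MEM were exposed to compounds in concentration-response for 18-24 h at 37 deg C. Viability was read by CellTiter-Fluor fluorescence (Ex 405/Em 525) after 30 min, before the luciferase read.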
# ATXN2 expr inh: Primary qHTS for Inhibitors of ATXN expression. HEK-293 ATXN2-luciferase reporter, luminescence, 24 h. 360,000 tested, 0.72% active. Potency, µM (top dose mostly 57 µM), for inactives: top-dose activity change, negative = inhibition, hits mostly inhibitors; note: % is set by controls: 0 for no effect and ±100 for the full control effect; nearly all actives have a fitted effect of over 55% in size
#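 ATXN2-luciferase reporter cells (luciferase flanked by upstream and downstream ATXN2 gene portions) were treated 24 h at 37 °C with compounds at up to 57 uM. SteadyGlo luminescence gave expression; GF-AFC fluorescence gave viability.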
# TGFb inhibitor: qHTS for Inhibitors of TGF-b; 410,000 tested, 1.2% active; HepG2 CAGA-GFP TGF-b/SMAD3 reporter, GFP fluorescence, 18 h; TGF-beta stimulated, 500 pg/mL final; Potency, µM (series often up to 46.1 µM), without a hit: at the highest dose activity, negative = inhibition, hits mostly inhibitors; note: % is set by controls: 0 for no effect and ±100 for the full control effect; nearly all actives have a fitted effect of over 65% in size
#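 First, reporter cells (HEPG2 CAGA-GFP) rested 2 h at 37 degrees C. Next, compounds were pinned in and TGF-beta added to 500 pg/mL final. After 18 h, GFP was imaged per cell and summed per well.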
# Starred values were filed as active, the others as inactive; i = inactive; u = inconclusive; x = not tested or not shown. Compounds with a hit are over-represented: about 3.8% of the library has one in this group of screens. Calls come from the whole dose curve; as a rule, active = well fitted curve in the direction sought with a large enough effect; inconclusive = small, poorly fitted or top-dose-only effect, or another doubt; inactive = no such curve, though single readings can be large; an effect the other way counts as inactive or inconclusive. Potency is the fitted concentration of half-maximal effect.
SMILES,HepG2 viability,ATXN viability,Nrf2 inh,A549 tox,ATXN2 expr inh,TGFb inhibitor
Cc1cccc(OCC(=O)Nc2ccc(N3CCN(C(=O)c4ccco4)CC3)cc2)c1,-37.1%,u,20.6µM*,-6.5%,u,u
CC(C)C[C@H]1CNC(=S)N1CC1CCCN1C[C@H](Cc1ccc(O)cc1)N1C[C@H](Cc2ccccc2)N(CC2CCCCC2)C1=S (some centres undefined),-2.2%,u,-16.7%,2.9%,-27.3%,u
COc1ccc(NC(=O)CC2C(=O)N(C)C(=S)N2CCc2ccc(F)cc2)cc1 (centres undefined),-11.5%,i,23.1µM*,u,-36.9%,u
CC(C)(C)CNc1nc(C#N)nc(Nc2ccccc2)n1,x,x,18.4µM*,u,x,x
CC12C=CC(=O)C=C1CCC1C2C(=O)CC2(C)C1CCC2(O)C(=O)CO (centres undefined),2.5%,i,0.291µM*,0.5%,-15.5%,-9.6%
COc1ccc(C(=O)NNC(=O)C(=O)Nc2ccc(C)cc2)cc1,-9.6%,i,-10.2%,-0.7%,-4.6%,4.1%
COc1ccc(C(=O)NNC(=O)C(=O)Nc2ccc(C)c(Cl)c2)cc1,21.0%,u,5.8µM*,u,x,12.7%
CC(C)(C)OC(=O)NCCCC[C@@H](C(=O)NCCCCCCCCCCC(=O)N1CCN(C(=O)OC(C)(C)C)CC1)n1cc(CCO)nn1,-13.8%,35.5µM*,u,u,u,u
Cc1ccc(/C=N/Nc2ccc(C(=O)O)cc2)s1,-56.8%,i,u,1.3%,0.947µM*,-7.2%
Cc1cccc2sc(N(CCCN(C)C)C(=O)CN3C(=O)c4ccccc4C3=O)nc12,-39.5%,i,u,u,x,-16.9%
Cc1c(CCO)c(=O)n2c([nH]c3ccccc32)c1C#N,-12.7%,i,-15.4%,-8.9%,-18.1%,-3.8%
CC(C)c1ccc(S(=O)(=O)Nc2cc3c(cc2NCc2ccccc2)n(C)c(=O)n3C)cc1,-30.5%,i,25.9µM*,-10.3%,46.1%,u
Cn1c(=O)n(C)c2cc(S(=O)(=O)Nc3ccccc3)ccc21,-5.8%,i,23.1µM*,-6.5%,3.4%,-3.6%
Cn1c(=O)n(C)c2cc(NS(=O)(=O)c3ccccc3)ccc21,-0.5%,i,u,0.6%,65.0%,8.4%
CCOc1ccc2nc(N(CCCN(C)C)C(=O)c3ccc4c(c3)CCCC4)sc2c1,17.8µM*,i,-6.0%,-2.5%,u,u
N=c1ncn(C2OC(CO)C(O)C2O)c2nc(Br)[nH]c12 (centres undefined),2.8%,i,x,x,x,-7.9%
CCOc1cc(C(=O)OC(C(=O)NC(=O)NC)c2ccccc2)ccc1OCC(=O)N1CCOCC1 (centres undefined),2.3%,i,-0.5%,1.1%,-10.5%,-15.9%
Cn1nnnc1Sc1ncnc2scc(-c3ccc4c(c3)OCO4)c12,2.6%,u,u,-16.5%,u,u
